Here are results for 31 molecules from PubChem BioAssay (EPA / NIEHS).

Inconclusive results are not listed. Active and inactive are the calls of the source. The calls were made as follows, unless noted: active = hit-call score of the fitted dose curve at least 0.9, where 1 is the maximum; inconclusive = response in the unintended direction; inactive = score below 0.9.

Broadly, the AC50 is the concentration giving half of the maximal activity seen.

Read-out in the first experiment: X-box binding protein 1 (XBP1), XBP1 (gene 7494)
Nature of the experiment: LTEA_HepaRG_XBP1: Life Technologies and Expression Analysis (LTEA) Assay for X-box binding protein 1 (XBP1) using HepaRG (AID 2283540; active = hit-call score of the fitted dose curve at least 0.9, where 1 is the maximum; inactive = score below 0.9). The conditions noted are these: mRNA level, 48 h; actives raise or lower the signal. The procedure, abridged:
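Differentiated human HepaRG cells in serum-free induction medium exposed 48 h in duplicate to eight half-log concentrations up to 100 uM in 0.5% DMSO. XBP1 mRNA measured by Fluidigm TaqMan qRT-PCR, normalized to ACTB, GAPDH, POLR2A; bidirectional fitting against DMSO.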
Consider `OC(Cn1cncn1)(Cn1cncn1)c1ccc(F)cc1F`, for which the molecule was classed as inactive.
Consider `O=C1CN(N=Cc2ccc([N+](=O)[O-])o2)C(=O)N1`, for which the result was inactive.
The same measure, in the same setting: the same measure for `Cc1nc(-c2ccccn2)ncc1C(=O)Nn1cc(C)c2cc(F)ccc21`: “inactive”; for `COc1cc(C(C)C)c2c(c1)S(=O)(=O)N(COc1cc(=O)n3cccc(OCCN4CCCCC4)c3n1)C2=O`: “inactive”; for `OCC(CO)(CO)CO`: “inactive”.
The same measure, in the same setting: the same measure for `CCCCC(CC)C(=O)OCCOCCOCCOC(=O)C(CC)CCCC` (configuration not stated): “inactive”.
As to `COc1cc2c(c(OC)c1OC)-c1ccc(OC)c(=O)cc1[C@@H](NC(C)=O)CC2`, the AC50 is 218 nM (active).
With `CCOc1ccc2[nH]cc(C(=O)NCc3ccccc3)c(=O)c2n1`, the molecule was called inactive.
On the same count and under the same terms, the same measure for `COCc1nnc(-c2ccc[n+]([O-])c2)n1-c1c(Cl)c(Cl)cc2[nH]c(=O)c(=O)[nH]c12`: “inactive”; for `NNC(=O)c1ccncc1`: “inactive”.
The same measure, in the same setting: the same measure for `OCc1ccccc1`: “inactive”.
The same measure, in the same setting: the same measure for `NC(=O)N(O)[C@@H]1COc2cc(OCc3ccccc3)ccc21`: “inactive”.
For `O=S(=O)(O)c1ccc(N=Nc2c(O)ccc3cc(S(=O)(=O)O)ccc23)cc1`, the molecule was called inactive.

Read-out in another experiment: not listed separately
Nature of the experiment: LTEA_HepaRG_LDH_cytotoxicity: Cytotoxicity Assessment in the Life Technologies and Expression Analysis (LTEA) Assay (AID 2283563).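 As to AC50: LDH activity released into spent culture medium as a marker of cell death.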
Settings: not given
The procedure, abridged:
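Differentiated HepaRG cells in serum-free induction medium, exposed 48 h in duplicate to 8 half-log concentrations up to 100 uM in 0.5% DMSO. Cytotoxicity from LDH measured in spent medium, fit relative to DMSO.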
`OCCNCCO`: the molecule was called inactive.
The same measure, in the same setting: the same measure for `CC(C)CC(C)O` (configuration not stated): “inactive”; for `CCCCOC(=O)c1ccccc1`: “inactive”; for `CC(C)CCCCCCOC(=O)C1CCCCC1C(=O)OCCCCCCC(C)C` (configuration not stated): “inactive”.
Consider `O=C(O)[C@H](O)[C@@H](O)C(=O)O`, for which the outcome was inactive.
With `CCCCN1C(=O)[C@@H]([C@H](O)C2CCCCC2)NC(=O)C12CCN(Cc1ccc(Oc3ccc(C(=O)O)cc3)cc1)CC2`, the half-maximal activity concentration (AC50) was 37.5 µM (active).
With `C=CN1CCCC1=O`, the result was inactive.
On the same count and under the same terms, the same measure for `CCCc1ccccc1`: “inactive”; for `O=C(O)c1cccc(C(=O)O)c1`: “inactive”.
`CC(=O)c1ccccc1`: the call was inactive.
`CCCCCCOC(=O)CC(CC(=O)OCCCCCC)(OC(=O)CCC)C(=O)OCCCCCC`: the molecule was classed as inactive.
Consider `CCc1ccc(O)c(C(C)(C)C)c1`, for which the outcome was inactive.
As to `O=c1[nH]cnc2c1ncn2[C@H]1CC[C@@H](CO)O1`, the molecule was called inactive.
Still for that read-out and setting: the same measure for `COS(C)(=O)=O`: “inactive”.
Still for that read-out and setting: with `NC(=O)N1c2ccccc2C=Cc2ccccc21` the entry was “inactive”; with `c1ccc2cc3ccccc3cc2c1`, “inactive”.
On the same count and under the same terms, with `OC(CCl)CCl` the entry was “inactive”; with `c1ccc2ncccc2c1`, “inactive”.
Regarding `OC(Cn1cncn1)(Cn1cncn1)c1ccc(F)cc1F`, the outcome was inactive.
As to `O=C1CN(N=Cc2ccc([N+](=O)[O-])o2)C(=O)N1`, the molecule was classed as inactive.
Same read-out and setting: with `OCC(CO)(CO)CO` the entry was “inactive”; with `CCCCC(CC)C(=O)OCCOCCOCCOC(=O)C(CC)CCCC` (configuration not stated), “inactive”.
On the same count and under the same terms, the same measure for `COc1cc2c(c(OC)c1OC)-c1ccc(OC)c(=O)cc1[C@@H](NC(C)=O)CC2`: “inactive”.
As to `NNC(=O)c1ccncc1`, the call was inactive.
For the molecule `NC(=O)N(O)[C@@H]1COc2cc(OCc3ccccc3)ccc21`, the result was inactive.

Tested on in the next experiment: not listed separately
Nature of the experiment: ATG_XTT_Cytotoxicity: Cytotoxicity Assessment in the Attagene TRANS-FACTORIAL HepG2 Assay (AID 2283584).
Settings: not given
The procedure, abridged:
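HepG2 cells transiently transfected with GAL4-UAS multiple reporter units, dosed 24 h; cytotoxicity read by XTT as loss of signal versus DMSO baseline.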
As for `OCCNCCO`, the molecule was called inactive.
Same read-out and setting: the same measure for `CC(C)CC(C)O` (configuration not stated): “inactive”; for `C=CN1CCCC1=O`: “inactive”; for `O=C(O)c1cccc(C(=O)O)c1`: “inactive”.
Turning to `CCCCCCOC(=O)CC(CC(=O)OCCCCCC)(OC(=O)CCC)C(=O)OCCCCCC`, the result was inactive.
Still for that read-out and setting: with `CCc1ccc(O)c(C(C)(C)C)c1` the entry was “inactive”; with `O=c1[nH]cnc2c1ncn2[C@H]1CC[C@@H](CO)O1`, “inactive”; with `NC(=O)N1c2ccccc2C=Cc2ccccc21`, “inactive”.
Take `OC(CCl)CCl`: the result was inactive.
Take `OC(Cn1cncn1)(Cn1cncn1)c1ccc(F)cc1F`: the outcome was inactive.
For `O=C1CN(N=Cc2ccc([N+](=O)[O-])o2)C(=O)N1`, the molecule was classed as inactive.
Still for that read-out and setting: with `OCC(CO)(CO)CO` the entry was “inactive”; with `COc1cc2c(c(OC)c1OC)-c1ccc(OC)c(=O)cc1[C@@H](NC(C)=O)CC2`, “inactive”; with `NNC(=O)c1ccncc1`, “inactive”.

For the next experiment, the target named is Cellular tumor antigen p53 (Homo sapiens) (UniProt P04637). Nature of the experiment: TOX21_p53_BLA_p2_ratio: Tox21 HCT-116 p53 Agonism Beta-lactamase Assay, Ratio, Phase 2 (AID 2283592).
Chain of Cellular tumor antigen p53 (Homo sapiens) (P04637 whole entry, looked up): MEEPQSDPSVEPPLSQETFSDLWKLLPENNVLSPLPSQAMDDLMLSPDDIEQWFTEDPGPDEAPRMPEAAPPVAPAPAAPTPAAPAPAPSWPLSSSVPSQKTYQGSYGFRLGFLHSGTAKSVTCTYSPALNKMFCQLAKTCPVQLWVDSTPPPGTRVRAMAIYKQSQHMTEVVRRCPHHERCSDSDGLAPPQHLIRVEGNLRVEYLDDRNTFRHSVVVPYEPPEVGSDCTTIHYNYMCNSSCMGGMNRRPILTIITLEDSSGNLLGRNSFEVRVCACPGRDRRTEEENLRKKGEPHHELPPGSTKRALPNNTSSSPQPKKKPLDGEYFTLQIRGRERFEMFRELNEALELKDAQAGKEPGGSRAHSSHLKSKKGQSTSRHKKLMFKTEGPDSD
Settings: not given
The procedure, abridged: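 HCT-116 cells with p53-responsive beta-lactamase reporter, 4000 cells/well, preincubated 5 h, then compound in DMSO (217-fold dilution) for 16 h at 37C. CCF4-AM substrate 2 h at room temperature; 460/530 nm emission ratio fitted upward versus DMSO.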
As for `CCCCOC(=O)c1ccccc1`, the outcome was inactive.
Turning to `CCCCN1C(=O)[C@@H]([C@H](O)C2CCCCC2)NC(=O)C12CCN(Cc1ccc(Oc3ccc(C(=O)O)cc3)cc1)CC2`, the AC50 is 38.1 µM (active).
For `C=CN1CCCC1=O`, the outcome was inactive.
On the same count and under the same terms, the same measure for `CCCc1ccccc1`: “inactive”; for `CC(=O)c1ccccc1`: “inactive”.
`CCc1ccc(O)c(C(C)(C)C)c1`: the concentration at half-maximal activity (AC50) was 69.7 µM (active).
As to `c1ccc2cc3ccccc3cc2c1`, the outcome was inactive.
In the case of `OC(CCl)CCl`, the result was inactive.
Take `c1ccc2ncccc2c1`: the outcome was inactive.
As to `OC(Cn1cncn1)(Cn1cncn1)c1ccc(F)cc1F`, the result was inactive.
Regarding `O=C1CN(N=Cc2ccc([N+](=O)[O-])o2)C(=O)N1`, the result was inactive.
Still for that read-out and setting: the same measure for `CCCCC(CC)C(=O)OCCOCCOCCOC(=O)C(CC)CCCC` (configuration not stated): “inactive”; for `NNC(=O)c1ccncc1`: “inactive”.

Tested on in a further experiment: not listed separately
Nature of the experiment: TOX21_p53_BLA_p3_viability: Viability Assessment in the Tox21 HCT-116 p53 Agonism Beta-lactamase Assay, Phase 3 (AID 2283593).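 Also: cells exposed to compound for 16 h before reading.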
Settings: not given
The gist of the method: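 HCT116 cells, 4000/well, dosed 5 h after plating by pin transfer (217-fold dilution from DMSO stock) and incubated 16 h at 37C, 5% CO2. Viability read as ATP luminescence with CellTiter-Glo after 30 min at room temperature.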
On to `CCCCOC(=O)c1ccccc1`, for which the result was inactive.
The same measure, in the same setting: with `C=CN1CCCC1=O` the entry was “inactive”; with `CCCc1ccccc1`, “inactive”; with `CC(=O)c1ccccc1`, “inactive”.
On the same count and under the same terms, with `CCc1ccc(O)c(C(C)(C)C)c1` the entry was “inactive”.
On the same count and under the same terms, with `c1ccc2cc3ccccc3cc2c1` the entry was “inactive”; with `OC(CCl)CCl`, “inactive”.
Consider `c1ccc2ncccc2c1`, for which the result was inactive.
On the same count and under the same terms, the same measure for `OC(Cn1cncn1)(Cn1cncn1)c1ccc(F)cc1F`: “inactive”.
Take `O=C1CN(N=Cc2ccc([N+](=O)[O-])o2)C(=O)N1`: the molecule was classed as inactive.
The same measure, in the same setting: with `CCCCC(CC)C(=O)OCCOCCOCCOC(=O)C(CC)CCCC` (configuration not stated) the entry was “inactive”; with `NNC(=O)c1ccncc1`, “inactive”.
